# In PubChem BioAssay AID1159580 (chemical genetic matrix, 2015):
# Screen size: about 5,500 compounds; about 2,000 (36%) were called active. Not shown: some 18% with an inconclusive outcome. This is one part of the list. Unmarked numbers belong to inactive results. Cut-off read from the data, not from the text of the source: active = normalized growth mostly below about 0.91 (no sharp cut-off); inconclusive = no clear call, values can overlap the other calls; inactive = mostly above about 0.92.
# Assay: chemical genetic growth profiling, strain panel (AID 1159580);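 note: tested at 20 µM; growth read once vehicle control cultures reached saturation at 30 °C; 1 = growth at the plate median or of vehicle wells; lower values mean less growth of the strain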
# Details: growth OD
# [1] = S. cerevisiae deletion strains, locus YAL013W, strain DEP1, active compounds read low
# [2] = S. cerevisiae deletion strains, locus YBR229C, strain ROT2, active compounds read low
# [3] = S. cerevisiae deletion strains, locus YCL061C, strain MRC1, active compounds read low
# [4] = S. cerevisiae deletion strains, locus YDL101C, strain DUN1, active compounds read low
# [5] = S. cerevisiae deletion strains, locus YDR150W, strain NUM1, active compounds read low
# [6] = S. cerevisiae deletion strains, locus YEL061C, strain CIN8, active compounds read low
# [7] = S. cerevisiae deletion strains, locus YGR078C, strain PAC10, active compounds read low
# [8] = S. cerevisiae deletion strains, locus YHR030C, strain SLT2, active compounds read low
# [9] = S. cerevisiae deletion strains, locus YHR087W, strain rtc3, active compounds read low
# [10] = S. cerevisiae deletion strains, locus YJR043C, strain POL32, active compounds read low
# [11] = S. cerevisiae deletion strains, locus YJR075W, strain HOC1, active compounds read low
# [12] = S. cerevisiae deletion strains, locus YKL190W, strain CNB1, active compounds read low
# [13] = S. cerevisiae deletion strains, locus YLR039C, strain RIC1, active compounds read low
# [14] = S. cerevisiae deletion strains, locus YLR058C, strain SHM2 (second series), active compounds read low
# [15] = S. cerevisiae deletion strains, locus YLR085C, strain ARP6, active compounds read low
# [16] = S. cerevisiae deletion strains, locus YLR262C, strain YPT6, active compounds read low
# [17] = S. cerevisiae deletion strains, locus YML094W, strain GIM5, active compounds read low
# [18] = S. cerevisiae deletion strains, locus YMR219W, strain ESC1, active compounds read low
# [19] = S. cerevisiae deletion strains, locus YMR263W, strain SAP30, active compounds read low
# [20] = S. cerevisiae deletion strains, locus YNL153C, strain GIM3, active compounds read low
# [21] = S. cerevisiae deletion strains, locus YNL298W, strain CLA4 (second series), active compounds read low
# [22] = S. cerevisiae deletion strains, locus YNL322C, strain KRE1, active compounds read low
# [23] = S. cerevisiae deletion strains, locus YNR030W, strain Alg12, active compounds read low
# [24] = S. cerevisiae deletion strains, locus YOL006C, strain TOP1, active compounds read low
# [25] = S. cerevisiae deletion strains, locus YPL055C, strain LGE1, active compounds read low
# [26] = S. cerevisiae deletion strains, locus YPL241C, strain CIN2, active compounds read low
# [27] = S. cerevisiae deletion strains, locus YPR135W, strain CTF4, active compounds read low
# [28] = S. cerevisiae deletion strains, locus YGR229C, strain SMI1, active compounds read low
# [29] = S. cerevisiae deletion strains, locus YJL187C, strain SWE1, active compounds read low
# [30] = S. cerevisiae deletion strains, locus YMR307W, strain GAS1, active compounds read low
smiles,measurement,setting,value
Cc1ccc(CSC(=N)N)cc1,normalized growth,[1],1.01
same,normalized growth,[2],0.994
same,normalized growth,[3],1.01
same,normalized growth,[4],0.994
same,normalized growth,"S. cerevisiae deletion strains, locus YDL134C, strain PPH21, active compounds read low",1
same,normalized growth,[5],0.998
same,normalized growth,[6],0.976
same,normalized growth,[7],1.02
same,normalized growth,[8],0.995
same,normalized growth,[9],0.988
same,normalized growth,[10],1
same,normalized growth,[11],0.973
same,normalized growth,[12],1.01
same,normalized growth,[13],1.01
same,normalized growth,[14],1.01
same,normalized growth,[15],1.01
same,normalized growth,[16],1
same,normalized growth,[17],0.977
same,normalized growth,[18],1
same,normalized growth,[19],1.01
same,normalized growth,[20],0.999
same,normalized growth,[21],1
same,normalized growth,[22],0.995
same,normalized growth,[23],0.0939 (active)
same,normalized growth,[24],1.03
same,normalized growth,[25],1.01
same,normalized growth,[26],0.149 (active)
same,normalized growth,[27],1.01
same,normalized growth,"S. cerevisiae strains, strain wild type, active compounds read low",1.01
Cc1ccc(CS/C(N)=N\N)cc1,normalized growth,[1],0.993
same,normalized growth,[2],0.996
same,normalized growth,[3],0.98
same,normalized growth,[4],0.97
same,normalized growth,[5],0.95
same,normalized growth,[6],1
same,normalized growth,[7],1
same,normalized growth,[28],0.978
same,normalized growth,[8],0.836
same,normalized growth,[9],0.983
same,normalized growth,[29],0.995
same,normalized growth,[10],0.978
same,normalized growth,[11],1.02
same,normalized growth,[12],0.982
same,normalized growth,[13],0.846
same,normalized growth,[14],0.99
same,normalized growth,[15],0.952
same,normalized growth,[16],0.889
same,normalized growth,[17],1.01
same,normalized growth,[18],0.989
same,normalized growth,[19],0.976
same,normalized growth,[30],1.05
same,normalized growth,[20],0.979
same,normalized growth,[21],0.963
same,normalized growth,[22],0.999
same,normalized growth,[23],0.976
same,normalized growth,[24],0.854
same,normalized growth,[25],0.967
same,normalized growth,[26],0.969
same,normalized growth,[27],0.907
N=C(N)SCCc1cccc(CCSC(=N)N)c1,normalized growth,[1],0.957
same,normalized growth,"S. cerevisiae deletion strains, locus YAL040C, strain CLN3, active compounds read low",1.05
same,normalized growth,"S. cerevisiae deletion strains, locus YCL061C, strain MRC1 (second series), active compounds read low",0.984
same,normalized growth,"S. cerevisiae deletion strains, locus YDR363W, strain ESC2, active compounds read low",0.997
same,normalized growth,"S. cerevisiae deletion strains, locus YER002W, strain NOP16, active compounds read low",1.02
same,normalized growth,[7],0.992
same,normalized growth,[30],1.01
same,normalized growth,[20],1.16
same,normalized growth,"S. cerevisiae deletion strains, locus YNL175C, strain NOP13, active compounds read low",1.02
same,normalized growth,"S. cerevisiae deletion strains, locus YNL197C, strain WHI3, active compounds read low",0.981
same,normalized growth,"S. cerevisiae deletion strains, locus YNL224C, strain SQS1, active compounds read low",1.05
same,normalized growth,[22],0.975
same,normalized growth,"S. cerevisiae deletion strains, locus YOR083W, strain WHI5 (second series), active compounds read low",0.963
CC1(C)CCC(C(C)(C)O)CC1,normalized growth,[1],0.988
same,normalized growth,[2],1.01
same,normalized growth,[3],0.999
same,normalized growth,[4],1
same,normalized growth,[5],0.985
same,normalized growth,[6],1.03
same,normalized growth,[7],1.02
same,normalized growth,[28],0.991
same,normalized growth,[8],1.02
same,normalized growth,[9],1.02
same,normalized growth,[29],0.838 (active)
same,normalized growth,[10],0.988
same,normalized growth,[11],1
same,normalized growth,[12],0.992
same,normalized growth,[13],0.978
same,normalized growth,[14],0.995
same,normalized growth,[15],1.04
same,normalized growth,[16],0.939
same,normalized growth,[17],1.04
same,normalized growth,[18],0.998
same,normalized growth,[19],1.01
same,normalized growth,"S. cerevisiae deletion strains, locus YNL128W, strain TEP1, active compounds read low",0.99
same,normalized growth,[20],1.01
same,normalized growth,[21],0.994
same,normalized growth,[22],0.994
same,normalized growth,[23],1.01
same,normalized growth,[24],0.984
same,normalized growth,[25],1.01
same,normalized growth,[26],1.04
same,normalized growth,[27],0.989
